# Legend:
# pT7_6His-AlfaTag-HOXD13 = pT7_6His-AlfaTag-HOXD13 (human, UniProt P35453 263-343); test: PADIT-seq; details: dsDNA, one strand shown
# pT7_6His-AlfaTag-ZIF268 = pT7_6His-AlfaTag-ZIF268 (human, UniProt P18146 335-423); test: PADIT-seq; details: dsDNA, one strand shown
# Chain of pT7_6His-AlfaTag-HOXD13 (P35453 263-343): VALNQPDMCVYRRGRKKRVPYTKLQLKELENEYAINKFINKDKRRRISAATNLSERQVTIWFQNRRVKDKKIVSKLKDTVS
Sequence,binding signal (pT7_6His-AlfaTag-HOXD13) [log2FC],binding signal (pT7_6His-AlfaTag-ZIF268) [log2FC]
CTCGAGGATATCAAGATCTGGCCTCGGCCGCCCATGCGGAACCTCTAGCTAGCCGACTCACTATAGGGATAATCGCCCTGAGCAAAGACC,-0.953 ± 0.115,0.0314 ± 0.091
CTCGAGGATATCAAGATCTGGCCTCGGCTTTTTACAGGGAACCTCTAGCTAGCCGACTCACTATAGGGATAATCGCCCTGAGCAAAGACC,3.18 ± 0.0923,0.066 ± 0.102
CTCGAGGATATCAAGATCTGGCCTCGGCGCGGGGGCGGGAACCTCTAGCTAGCCGACTCACTATAGGGATAATCGCCCTGAGCAAAGACC,-0.903 ± 0.133,3.63 ± 0.0947
CTCGAGGATATCAAGATCTGGCCTCGGCCTTTTATGCGGAACCTCTAGCTAGCCGACTCACTATAGGGATAATCGCCCTGAGCAAAGACC,1.88 ± 0.0756,0.00428 ± 0.0795
CTCGAGGATATCAAGATCTGGCCTCGGCTTTTTAGGCGGAACCTCTAGCTAGCCGACTCACTATAGGGATAATCGCCCTGAGCAAAGACC,0.0492 ± 0.119,0.0276 ± 0.11
CTCGAGGATATCAAGATCTGGCCTCGGCGTTTTACCAGGAACCTCTAGCTAGCCGACTCACTATAGGGATAATCGCCCTGAGCAAAGACC,0.423 ± 0.103,0.0291 ± 0.0981
CTCGAGGATATCAAGATCTGGCCTCGGCATTTTACGTGGAACCTCTAGCTAGCCGACTCACTATAGGGATAATCGCCCTGAGCAAAGACC,2.63 ± 0.0745,0.139 ± 0.0815
CTCGAGGATATCAAGATCTGGCCTCGGCAAACTAAAAGGAACCTCTAGCTAGCCGACTCACTATAGGGATAATCGCCCTGAGCAAAGACC,-0.484 ± 0.203,0.0456 ± 0.191
CTCGAGGATATCAAGATCTGGCCTCGGCCGCTTGCGCGGAACCTCTAGCTAGCCGACTCACTATAGGGATAATCGCCCTGAGCAAAGACC,-0.985 ± 0.131,0.0632 ± 0.103
CTCGAGGATATCAAGATCTGGCCTCGGCGCGTGGAGTGGAACCTCTAGCTAGCCGACTCACTATAGGGATAATCGCCCTGAGCAAAGACC,-0.822 ± 0.144,0.252 ± 0.117
CTCGAGGATATCAAGATCTGGCCTCGGCATTTTACAGGGAACCTCTAGCTAGCCGACTCACTATAGGGATAATCGCCCTGAGCAAAGACC,3.08 ± 0.0772,0.116 ± 0.0849
CTCGAGGATATCAAGATCTGGCCTCGGCGCGTGGAATGGAACCTCTAGCTAGCCGACTCACTATAGGGATAATCGCCCTGAGCAAAGACC,-0.959 ± 0.133,0.0778 ± 0.106
CTCGAGGATATCAAGATCTGGCCTCGGCGCGTGGACTGGAACCTCTAGCTAGCCGACTCACTATAGGGATAATCGCCCTGAGCAAAGACC,-0.334 ± 0.121,0.0272 ± 0.108
CTCGAGGATATCAAGATCTGGCCTCGGCTAGCTAAAAGGAACCTCTAGCTAGCCGACTCACTATAGGGATAATCGCCCTGAGCAAAGACC,-0.637 ± 0.145,0.0229 ± 0.123
CTCGAGGATATCAAGATCTGGCCTCGGCGCAGTAAAAGGAACCTCTAGCTAGCCGACTCACTATAGGGATAATCGCCCTGAGCAAAGACC,2.28 ± 0.0773,0.0357 ± 0.0818
CTCGAGGATATCAAGATCTGGCCTCGGCCCCCTAAAAGGAACCTCTAGCTAGCCGACTCACTATAGGGATAATCGCCCTGAGCAAAGACC,0.578 ± 0.0983,0.267 ± 0.0922
CTCGAGGATATCAAGATCTGGCCTCGGCGACATAAAAGGAACCTCTAGCTAGCCGACTCACTATAGGGATAATCGCCCTGAGCAAAGACC,1.3 ± 0.0763,0.00765 ± 0.0777
CTCGAGGATATCAAGATCTGGCCTCGGCGTTTTATGCGGAACCTCTAGCTAGCCGACTCACTATAGGGATAATCGCCCTGAGCAAAGACC,2.07 ± 0.0741,0.0171 ± 0.08
CTCGAGGATATCAAGATCTGGCCTCGGCGAGTGGGCGGGAACCTCTAGCTAGCCGACTCACTATAGGGATAATCGCCCTGAGCAAAGACC,-0.602 ± 0.0984,2.79 ± 0.0771
CTCGAGGATATCAAGATCTGGCCTCGGCCGCCGACGCGGAACCTCTAGCTAGCCGACTCACTATAGGGATAATCGCCCTGAGCAAAGACC,-0.893 ± 0.142,0.21 ± 0.115
CTCGAGGATATCAAGATCTGGCCTCGGCCGCCCACTAGGAACCTCTAGCTAGCCGACTCACTATAGGGATAATCGCCCTGAGCAAAGACC,-0.944 ± 0.114,0.246 ± 0.0891
CTCGAGGATATCAAGATCTGGCCTCGGCGCGCAGGCGGGAACCTCTAGCTAGCCGACTCACTATAGGGATAATCGCCCTGAGCAAAGACC,-1.07 ± 0.126,0.339 ± 0.0965
CTCGAGGATATCAAGATCTGGCCTCGGCGGAGTAAAAGGAACCTCTAGCTAGCCGACTCACTATAGGGATAATCGCCCTGAGCAAAGACC,-0.327 ± 0.108,0.0307 ± 0.0975
CTCGAGGATATCAAGATCTGGCCTCGGCCATCCACGCGGAACCTCTAGCTAGCCGACTCACTATAGGGATAATCGCCCTGAGCAAAGACC,-1.04 ± 0.111,0.00839 ± 0.0869
CTCGAGGATATCAAGATCTGGCCTCGGCGCATGGGCGGGAACCTCTAGCTAGCCGACTCACTATAGGGATAATCGCCCTGAGCAAAGACC,-0.757 ± 0.112,0.51 ± 0.0916
CTCGAGGATATCAAGATCTGGCCTCGGCGTATGGGCGGGAACCTCTAGCTAGCCGACTCACTATAGGGATAATCGCCCTGAGCAAAGACC,-0.957 ± 0.105,0.246 ± 0.0831

# Source: doi:10.1101/2024.03.05.583629
